Vaccinia Venus – qHTS for Stage-Specific Inhibitors of Vaccinia Orthopoxvirus: Venus Reporter Primary qHTS; actives 0.46% (n = 330,000); Vaccinia virus Venus reporter expression, fluorescence; AID 720580, 2013; Potency, µM (series often up to 36.5 µM), for inactives: top-dose activity change, negative = inhibition, most hits filed as inhibitors; calls by dose curve; tested in A549 cells; also: nearly all actives have a fitted effect of over 30% in size
Vaccinia mCherry – qHTS for Stage-Specific Inhibitors of Vaccinia Orthopoxvirus: mCherry Reporter Primary qHTS. actives 0.63% (n = 310,000). Potency, µM (series often up to 36.5 µM), for the others: at the highest dose activity change, negative = inhibition, most hits filed as inhibitors. Vaccinia virus mCherry reporter infection, fluorescence; calls by dose curve; tested in A549 cells; also: nearly all actives have a fitted effect of over 35% in size
AMA1-RON2 inh – qHTS for Inhibitors of AMA1-RON; Towards Development of Antimalarial Drug Lead: Primary Screen; AlphaScreen AMA1-biotinylated RON2 peptide binding; Potency, µM (doses to about 58.2 µM), without a hit: at the highest dose activity change, negative = inhibition, hits mostly inhibitors; Plasmodium falciparum AMA1 (3D7) - RON2 peptide interaction; actives 0.2% (n = 360,000); AID 720542, 2013;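 also: 0% = vehicle wells and -100% = peptide control; nearly all actives have a fitted effect of over 45% in size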
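AMA1 (3D7) with his tag at 25 nM final met compounds first, then biotinylated RON2 peptide at 25 nM; detection used donor plus acceptor beads, 10 µg/mL apiece, read by AlphaScreen after 30 min at room temperature.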
Pf growth 96h – Primary qHTS for delayed death inhibitors of the malarial parasite plastid, 96 hour incubation. actives 6.9% (n = 320,000). Potency, µM (series often up to 28.7 µM), for the others: at the top dose activity change, negative = inhibition, actives largely listed as inhibitors. P. falciparum luciferase reporter growth, 96 h
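Compounds incubated with erythrocytes infected by luciferase-expressing P. falciparum (2% hematocrit, 0.05% parasitemia final) for 96 hours, 37 C in 5% CO2. Growth inhibition scored as decreased luciferase luminescence.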
Pf growth 48h – Primary qHTS for delayed death inhibitors of the malarial parasite plastid, 48 hour incubation; P. falciparum luciferase growth in erythrocytes, 48 h; Potency, µM (series often up to 28.7 µM), without a hit: at the highest dose activity change, negative = inhibition, most hits filed as inhibitors; actives 5.9% (n = 310,000)
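Firefly luciferase activity from engineered P. falciparum reports growth; inhibitors lower the luminescent signal. Cultures contained 2% hematocrit erythrocytes at 0.1% final parasitemia.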
* marks the source's active call; other numbers are inactive results; i = inactive; ? = inconclusive; · = no result given; [ ] = another dose, or the depositor's remark. Compounds with a hit are over-represented: about 8.7% of the library has one in this group of screens. Unless noted, calls follow the shape of the dose curve; as a rule, active = well fitted curve in the direction sought with a large enough effect; inconclusive = small, poorly fitted or top-dose-only effect, or another doubt; inactive = no such curve, though single readings can be large; an effect the other way counts as inactive or inconclusive. Unless noted, % is scaled to controls: 0 for no effect and ±100 for the full control effect; potency is read from the fitted curve at half-maximal effect.

SMILES	Vaccinia Venus	Vaccinia mCherry	AMA1-RON2 inh	Pf growth 96h	Pf growth 48h
CCc1noc(C)c1C(=O)Nc1nc(-c2ccc(OC)c(OC)c2)cs1	-18%	-25%	-22%	10µM*	?
COc1ccc2nc(C)cc(NCc3ccc(F)cc3)c2c1	33%	-11%	-22%	2.6µM*	?
COc1ccc(NC(=S)N(CCCN2CCOCC2)Cc2cn(C)c3ccccc23)cc1OC	-18%	-27%	-11%	4.1µM*	?
CN1CCN(S(=O)(=O)c2cccc(C(=O)Nc3sc4c(c3-c3nc5ccccc5[nH]3)CCCC4)c2)CC1	-15%	-10%	15%	3.3µM*	2.9µM*
O=C(CN1CCN(C(=O)c2cncn2-c2ccccc2)CC1)Nc1ccccc1Cl	-11%	-11%	2%[11.6 µM]	15µM*	?
Fc1ccccc1COc1ccc(Br)cc1CNCc1ccncc1	-24%	-26%	1%	12µM*	·
COc1ccc(CN(C)C(=O)C(Cc2ccccc2)NC(=O)c2ccccc2)c(OC)c1 (stereo unspecified)	-13%	i	6%	?	10µM*
CSc1ccc(CNC(=O)c2cc3c(=O)n(Cc4ccco4)ccc3nc2C)cc1	-4%	-7%	·	·	·
Cc1ccc(C(=O)NCCSc2ccc(Cl)cc2)cc1[N+](=O)[O-]	?	·	-3%	4.1µM*	13µM*
Cc1ccc(Nc2cc(=O)[nH]c(=O)[nH]2)cc1C	-6%	-10%	1%	26%	?
Nc1cc(Nc2ccc(Br)cc2)nc(N)n1	-22%	?	16%	10µM*	?
CCn1c(N2CCN(Cc3ccc([N+](=O)[O-])cc3)CC2)nc2ccccc21	·	·	2%	13µM*	?
Cc1nc(NC(=O)CC(C)C)sc1-c1csc(Nc2ccc(Cl)cc2)n1	?	?	22%	4.7µM*	10µM*
CCCn1cc(SCC(=O)NCC2CCCO2)c2ccccc21 (stereo unspecified)	-8%	i	0%	15%	24%
CCCCNC(=O)c1sc(=S)n2c1[nH]c(=O)c1ccc(C(=O)NCCc3ccc(OC)c(OC)c3)cc12	·	·	3%	?	?
CNC(=O)/C(=N\O)c1ccccc1	·	·	·	9.3µM*	46%
C1CCC(CNc2c3c(nc4nnnn24)CCCC3)CC1	-28%	i	-16%	13µM*	?
Cc1nc(N2CCOCC2)c(C#N)c2c1COC(C)(C)C2	·	·	-7%	5%	-1%
O=C(c1c(Cl)cccc1Cl)N1CCN(c2ccccn2)CC1	·	·	9%	·	-17%
Cc1nnc(N2CCC(C(=O)NCc3ccc(N(C)C)cc3)CC2)c2nn(-c3ccccc3)c(C)c12	13µM*	13µM*	·	·	·
O=[N+]([O-])c1cc(C(F)(F)F)cc([N+](=O)[O-])c1Sc1n[nH]c(C(F)(F)F)n1	-15%	-2%	-7%	?	5.2µM*
CC(=O)c1ccc(F)c(-c2cc(C)cc3c2OC(CNC(=O)c2ccnn2C)C3)c1 (stereo unspecified)	?	-12%	·	·	·
Cc1cccnc1NC(=O)CCCN1C(=O)c2ccccc2C1=O	-3%	-6%	-6%	·	-19%
COc1ccc(C(=O)Nc2ccccc2-c2nc3ccccc3s2)cc1OC	-17%	-24%	·	·	·
CC(=O)c1ccc(N2CCN(C(=O)c3cc4cc5cc(C)ccc5nc4s3)CC2)cc1	9%	-6%	·	·	·
CCS(=O)(=O)Nc1cccc(C2=NN(S(=O)(=O)CC)C(c3cccs3)C2)c1 (stereo unspecified)	·	·	0%	13µM*	?
N#Cc1ccc(NC(=O)Cn2cnc([N+](=O)[O-])c2)cc1	-13%	i	16%	12µM*	5%
